C diff HTS: blocks growth of Clostridium difficile | Clostridium difficile clinical isolate growth, OD600, 24 h; hits give low values | growth activity, negative = inhibition, % at 16 µg/mL (by protocol) | actives 0.25% (n = 86,000);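 active = mean growth activity at or below -80% and every replicate also at or below -80%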;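 note: 0% = DMSO wells and -100% = levofloxacin 16 µg/mL wells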
Pf Dd2 growth: P. falciparum Dd2 growth inhibition; SYBR Green, 72 h; hits give low values; activity change, % at 10 µM; actives 2.3% (n = 94,000); in the data active = activity change below about -80%
Tcruzi prolif: inhibitors of T. cruzi proliferation; T. cruzi beta-gal in NIH3T3, GalScreen luminescence, 90 h; inhibition, % at 8.34 µM; actives 5.9% (n = 77,000); AID 624255;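 active = mean inhibition above about 93%, with at least 55% of replicates each passing it, limit read from the data, passing the limit was not always enough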
Starred values were filed as active, the others as inactive; / = no result shown; ! = repeats disagree. Hits are enriched below; roughly 6.7% of the tested compounds scored in any of these assays.

SMILES	C diff HTS	Pf Dd2 growth	Tcruzi prolif
C[C@H](CO)N1C[C@H](C)[C@@H](CN(C)C(=O)Cc2ccccn2)Oc2ncc(C#CC3CCCC3)cc2C1=O	-6.9	-4.2	99.1
CN(C)C(=O)c1ccc(-c2ccc([C@H]3[C@H]4CN(C(=O)C5CCCC5)CCCCN4[C@H]3CO)cc2)cc1	-6.4	-32.6	32.1
C[C@H](CO)N1C[C@H](C)[C@H](CN(C)C(=O)Nc2ccc(-c3ccccc3)cc2)OCc2ccccc2-c2c(n(C)c3ccccc23)C1=O	3.1	-89.2*	/
Cc1ccc(S(=O)(=O)N[C@H]2CC[C@H](CCNC(=O)C3CCC3)O[C@@H]2CO)cc1	-0.8	-2.0	/
O=C(NCCc1ccccc1)[C@H]1[C@H](CO)[C@H]2Cn3c(cccc3=O)[C@@H]1N2C(=O)C1CCCC1	3.6	4.0	78.9
C[C@@H]1CCCCO[C@H](CN(C)C(=O)Cc2ccccc2)[C@H](C)CN([C@@H](C)CO)C(=O)c2cc(NC(=O)Nc3ccc(C(F)(F)F)cc3)ccc2O1	1.8	-69.9	81.2
CO[C@H]1CN(C)C(=O)c2ccc(NC(=O)Nc3ccc(C(F)(F)F)cc3)cc2OC[C@@H](C)NC[C@@H]1C	/	-76.0	35.0
CCC(=O)N(C)C[C@H]1Oc2cc(C#CC3CCCCC3)ccc2S(=O)(=O)N([C@@H](C)CO)C[C@H]1C	3.4	-63.3	111.4
Cc1noc(C)c1S(=O)(=O)Nc1ccc2c(c1)C(=O)N([C@H](C)CO)C[C@@H](C)[C@@H](CN(C)C(=O)c1ccccc1)OCCCC[C@H](C)O2	/	-16.5	-31.3
CCCc1cn(CC[C@@H]2CC[C@H](NS(=O)(=O)c3ccc(-c4ccccc4)cc3)[C@H](CO)O2)nn1	-5.0	-92.2*	52.3
COc1cccc(-c2ccc3c(c2)O[C@@H](CN(C)C(=O)c2ccccc2F)[C@H](C)CN([C@H](C)CO)S3(=O)=O)c1	1.3	-79.3	/
CCC(=O)N1CC[C@@H]2[C@H]1c1cc(-c3ccc(OC)cc3)ccc1N(C)[C@H]2CO	6.9	-6.5	94.2
C[C@H](O)C#Cc1ccc2c(c1)O[C@@H](CN(C)Cc1ccncc1)[C@@H](C)CN([C@@H](C)CO)S2(=O)=O	-2.0	-17.6	66.2
CN1c2ccc(-c3ccc(F)cc3)cc2[C@H]2[C@H](CCN2C(=O)Cc2ccccn2)[C@H]1CO	-13.2	-28.6	5.1
C[C@@H]1CCCCO[C@H](CN(C)C(=O)Nc2ccc(C(F)(F)F)cc2)[C@@H](C)CN([C@@H](C)CO)C(=O)c2cc(NC(=O)c3ccccc3)ccc2O1	7.2	-83.0*	93.3
CCCNC(=O)N1CC2(CCN(S(=O)(=O)c3ccccc3)CC2)c2c(n(C)c3cc(OC)ccc23)[C@H]1CO	10.0	-19.8	/
CNC(=O)C[C@H]1CC[C@@H]2[C@H](COc3ccc(NC(=O)Nc4ccc(Cl)cc4)cc3C(=O)N2C)O1	3.2	-6.8	24.3
COc1ccc(S(=O)(=O)Nc2ccc3c(c2)C(=O)N([C@@H](C)CO)C[C@H](C)[C@@H](CN(C)S(=O)(=O)c2ccc(C)cc2)OCCCC[C@H](C)O3)cc1	/	-82.8*	/
O=C(NC[C@H]1[C@H](c2ccccc2)[C@H](CO)N1CC1CCCC1)c1ccncc1	6.8	-10.1	-1.5
O=C(C1CCCC1)N1CC2(C1)[C@@H](c1ccccc1)[C@H](CO)N2C(=O)CC1CC1	2.1	22.7	/
C[C@@H]1CN([C@H](C)CO)C(=O)c2cc(C3=CCCCC3)cnc2O[C@@H]1CN(C)C(=O)Nc1cccc(F)c1	3.0	-10.5	-80.9
COc1cccc(-c2ccc3c(c2)[C@H]2[C@H](CCN2C(=O)C2CC2)[C@H](CO)N3)c1	-17.7	-57.7	/
C[C@@H]1CCCCO[C@H](CN(C)S(=O)(=O)c2cccs2)[C@@H](C)CN([C@@H](C)CO)C(=O)c2cc(NC(=O)Nc3ccc(F)cc3)ccc2O1	-6.4	-55.1	81.9
Cc1ccc(-c2ccc3c(c2)O[C@H](CN(C)Cc2ccc(C(=O)O)cc2)[C@@H](C)CN([C@H](C)CO)S3(=O)=O)cc1	-3.6	-29.8	60.7
COc1ccc2c3c([nH]c2c1)[C@@H](CO)N(Cc1ccccc1Cl)CC31CCN(C(=O)C2CC2)CC1	7.4	-86.8*	/
SMILES	C diff HTS	Pf Dd2 growth	Tcruzi prolif
N#C[C@@H]1[C@@H](c2ccc(-c3ccccc3F)cc2)[C@H](CO)N1C(=O)C1CC1	7.0	-4.0	62.8
C[C@@H]1CN([C@H](C)CO)C(=O)c2cc(C#CCc3ccccc3)cnc2O[C@@H]1CN(C)C(=O)C1CC1	/	-20.3	41.1
C[C@@H]1CCCCO[C@H](CN(C)C(=O)Nc2ccc(C(F)(F)F)cc2)[C@@H](C)CN([C@@H](C)CO)C(=O)c2cc(NC(=O)Nc3ccccc3)ccc2O1	-5.6	-84.6*	/
O=C(c1ccc(F)cc1)N1CCCCN2[C@@H](CO)[C@@H](c3ccc(-c4ccc(F)cc4)cc3)[C@@H]2C1	15.5	-14.7	51.0
COc1ccc2c3c(n(C)c2c1)[C@H](CO)N(Cc1ccccc1OC)CC31CN(CC2CCOCC2)C1	6.6	-88.5*	/
C[C@@H]1CN([C@H](C)CO)C(=O)c2cc(NC(=O)C3CCCCC3)ccc2O[C@@H](C)CCCCO[C@@H]1CN(C)S(C)(=O)=O	-4.6	-0.7	-4.0
CC(C)NC(=O)N(C)C[C@H]1OCCCC[C@H](C)Oc2ccc(NS(=O)(=O)c3cn(C)cn3)cc2C(=O)N([C@@H](C)CO)C[C@@H]1C	-3.3	-2.0	20.2
CO[C@@H]1CN(C)C(=O)c2cc(NC(C)=O)ccc2OC[C@H](C)N(Cc2cccnc2)C[C@H]1C	3.5	8.8	12.4
C[C@@H]1CN([C@H](C)CO)C(=O)Cc2cc(NS(=O)(=O)c3ccc(F)cc3)ccc2O[C@@H]1CN(C)Cc1ccccc1	-8.4	1.9	88.2
C[C@H](CO)N1C[C@H](C)[C@@H](CN(C)CC2CCCCC2)Oc2c(NC(=O)CCCCCC(=O)Nc3ccccc3N)cccc2C1=O	4.7	-87.7*	/
CCCNC(=O)N1CC2(CCN(S(=O)(=O)c3ccc(OC)cc3)CC2)c2c(n(C)c3cc(OC)ccc23)[C@@H]1CO	2.5	-86.0*	/
COc1cccc(C#Cc2ccc3c(c2)O[C@H](CN(C)C(=O)c2ccccn2)[C@H](C)CN([C@@H](C)CO)S3(=O)=O)c1	2.0	-70.9	115.8*
CO[C@@H]1CN(C)C(=O)c2cc(NC(=O)C3CCOCC3)ccc2OC[C@@H](C)N(S(=O)(=O)c2ccc(Cl)cc2)C[C@H]1C	/	-65.6	14.7
Cc1ccc(S(=O)(=O)N(C)C[C@H]2OCCCC[C@H](C)Oc3ccc(NS(=O)(=O)c4cn(C)cn4)cc3C(=O)N([C@H](C)CO)C[C@H]2C)cc1	8.3	-12.7	33.3
COc1ccc2c3c(n(C)c2c1)[C@H](CO)NCC31CCN(S(=O)(=O)c2cccc(F)c2)CC1	1.9	-86.1*	/
CN1c2ccc(C#Cc3cccnc3)cc2[C@H]2[C@H](CCN2C(=O)C2CCCC2)[C@H]1CO	0.2	-88.8*	/
CS(=O)(=O)Nc1ccc2c(c1)[C@@H]1C[C@H](CC(=O)N3CCc4ccccc4C3)O[C@H](CO)[C@@H]1O2	-2.7	-0.4	/
C[C@@H]1CN([C@@H](C)CO)C(=O)c2c(c3ccccc3n2C)-c2ccccc2CO[C@@H]1CN(C)C(=O)Nc1ccccc1	/	-65.7	39.3
CC(C)C#Cc1ccc2c(c1)O[C@@H](CN(C)Cc1cccnc1)[C@@H](C)CN([C@@H](C)CO)S2(=O)=O	6.9	-48.5	97.2
CC(C)CC#Cc1ccc2c(c1)O[C@H](CN(C)C(=O)C1CCOCC1)[C@H](C)CN([C@H](C)CO)S2(=O)=O	10.6	-11.5	83.6
